Assay results from the supplement of paper PMC7156485.
± gives the standard deviation of the averaged measurements.

Legend:
Conditions in all cases: concentration: 10 µM; 24 h
HCC1569 [1] = assay: cell number relative to DMSO (% of DMSO); higher = more cells (less growth inhibition / toxicity)
Procedure, shortened: (§1)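 After 24 h at 37 °C with compounds at 10 µM, in triplicate, HCC1569 and TDF cells were fixed with 3.7% formaldehyde. Immunostaining used a rabbit anti-H1.0 antibody and an AlexaFluor 647 secondary, with DAPI, and six fields per well were imaged at ×10. H1.0 nuclear intensity or cell number is presented as percent of the plate control, from the median of replicates, with HCC1569 values smoothed for positional effects.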

TDF [2] = assay: as above
Procedure, shortened: as §1

TDF [3] = assay: H1.0 immunofluorescence intensity relative to DMSO (% of DMSO); higher = stronger H1.0 induction, active = 120 or more
Procedure, shortened: as §1

HCC1569 [4] = assay: H1.0 immunofluorescence intensity relative to DMSO (% of DMSO); higher = stronger H1.0 induction, active = 140 or more
Procedure, shortened: as §1
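Wherever H1.0 immunofluorescence intensity relative to DMSO is given: TDF is a line of transformed human dermal fibroblasts of mesenchymal origin.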
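Wherever cell number relative to DMSO is given: TDF denotes transformed human dermal fibroblasts of mesenchymal origin.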

SMILES | cell number (HCC1569 [1]) | cell number (TDF [2]) | H1.0 immunofluorescence intensity (TDF [3]) | H1.0 immunofluorescence intensity (HCC1569 [4])
CCCCCC(O)C=CC1OC(O)CC(O)C1CC=CCCCC(=O)O (stereo unspecified) [Thromboxane B2] | 96.2 | 95.2 | 102 (inactive) | 97.9 (inactive)
CCCCCCCC/C=C\CCCCCCCC(=O)NCC(=O)O [[(9Z)-9-octadecenoylamino]acetic acid] | 99.2 | 100 | 96.9 (inactive) | 100 (inactive)
CCOc1ccccc1OCCNC(C)Cc1ccc(OC)c(S(N)(=O)=O)c1 (stereo unspecified) [Tamsulosin] | 98.8 | 96.7 | 97.8 (inactive) | 95.4 (inactive)
CCCCCC(O)C=CC1C=CC(=O)C1CCCCCCC(=O)O (stereo unspecified) [Prostaglandin A1] | 97 ± 5.2 | 98 ± 2.2 | 93.3 (inactive) | 93.8 (inactive)
O=C(c1ccc(F)cc1)C1CCN(CCn2c(=O)[nH]c3ccccc3c2=O)CC1 [Ketanserin] | 101 | 105 | 91.7 (inactive) | 117 (inactive)
Cc1c(-c2cnccn2)ssc1=S [Oltipraz] | 105 | 101 | 97.9 (inactive) | 114 (inactive)
Cn1c(=O)c(-c2c(Cl)cccc2Cl)cc2cnc(Nc3ccc(N4CCOCC4)cc3)nc21 | 52.7 | 21.9 | 154 (active) | 88.3 (inactive)
O=C1c2c(O)ccc(O)c2C(=O)c2c(NCCNCCO)ccc(NCCNCCO)c21 [Mitoxantrone] | 53.2 ± 8.2 | 3.71 ± 2.7 | 2090 (active) | 120 (inactive)
CC(C)[N+](C)(CCOC(=O)C1c2ccccc2Oc2ccccc21)C(C)C.[Br-] [Propantheline bromide] | 99.3 | 107 | 95.1 (inactive) | 96.9 (inactive)
